For test [1], the target named is Progesterone receptor (Homo sapiens) (UniProt P06401). Description: qHTS assay to identify small molecule agonists of the progesterone receptor (PR) signaling pathway (AID 1346784; calls by dose curve; note: nearly all actives have a fitted effect of over 30% in size; note: potency is the fitted concentration of half-maximal effect). In a few lines:
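Compounds were tested for PR agonism in HEK 293T cells bearing a beta-lactamase gene under UAS control. Treatment lasted 16 hr at 37C; signal came from fluorescence of a FRET substrate.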
For orientation: qHTS replaces the single test concentration by a dilution series.

The target is the same in test [2]. The experiment in a line: qHTS assay to identify small molecule antagonists of the progesterone receptor (PR) signaling pathway (AID 1346795; active = well fitted inhibition curve with a large enough effect in the signal ratio in the repeat runs, not every such curve was filed as active; the % refers to the signal ratio). The essentials:
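In HEK293T cells bearing the PR-UAS-bla reporter, compound effects on promegestone-driven (1 nM) beta-lactamase expression are assessed after 16 hr using a fluorescent FRET substrate incubated 2 hr at room temperature.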

Test [3] can be described thus: qHTS assay to identify small molecule antagonists of the TGF-beta/Smad signaling pathway - cell viability counter screen (AID 1346824). Note: nearly all actives have a fitted effect of over 50% in size. In a few lines: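 SBE-bla HEK 293T cells were plated overnight at 37 C, then given compounds in DMSO plus TGF-beta1 (added as 0.25 ng/mL solution) for 5 hr. After the bla read, CellTiter-Glo was added to the same wells and luminescence read after 30 min at room temperature.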

Test [4] in a line: qHTS assay to identify small molecule agonists of the TGF-beta/Smad signaling pathway - cell viability counter screen (AID 1346829). Note: top concentration of the series differs between compounds; nearly all actives have a fitted effect of over 45% in size. In a few lines: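 In parallel with the Smad reporter read, viability of HEK 293T cells stably carrying SBE-bla is quantified by ATP luminescence following 5 hr compound treatment.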
Test [5] in a line: qHTS assay to identify small molecule agonists of the TGF-beta/Smad signaling pathway (AID 1346859; active = well fitted activation curve with a large enough effect in the signal ratio in the repeat runs, not every such curve was filed as active; the % refers to the signal ratio; note: series mostly up to about 77 µM). The essentials:
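Each well held 4,000 SBE-bla HEK 293T cells incubated overnight before compound addition; 5 hr later the cleavable FRET substrate went on for 2 hr at room temperature, and fluorescence was read at two emissions.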

In test [6] the target is Thyrotropin-releasing hormone receptor (Homo sapiens) (UniProt P34981). The experiment in a line: qHTS assay to identify small molecule antagonists of the thyrotropin-releasing hormone receptor (TRHR) signaling pathway (AID 1346877; active = well fitted inhibition curve with a large enough effect in the repeat runs, not every such curve was filed as active; note: series mostly up to about 51 µM). The essentials:
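Antagonism is measured as suppression of the calcium response to 1 nM TRH in TRHR-HEK293 cells that have been dye-loaded for 2 h at 37 °C after overnight plating. Each compound is tested at 15 concentrations in triplicate.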

Test [7] shares this target. Description: qHTS assay to identify small molecule agonists of the thyrotropin-releasing hormone receptor (TRHR) signaling pathway (AID 1346891; calls by dose curve; note: series mostly up to about 58 µM). The essentials: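 Screening of agonists relied on calcium signalling in HEK293 cells expressing human TRHR: dye loading 2 h at 37 °C preceded compound addition and a 3-min fluorescence time course.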
Test [8] is described as follows: Human pregnane X receptor (PXR) small molecule agonists, qHTS cell viability counter screen (AID 1346977). Note: nearly all actives have a fitted effect of over 50% in size. In a few lines:
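Tox21 qHTS format; PXR-Luc HepG2, 2,000/well, charcoal-stripped FBS 5%. Cpd exposure 24hr. Read: CellTiter-Fluor fluorescence, multiplexed with luciferase.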

The nature of test [9]: Caspase-3/7 induction in HepG2 cells by small molecules, qHTS assay (AID 1346978). Note: nearly all actives have a fitted effect of over 15% in size. The essentials:
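Wild-type HepG2 cells (2,000/well) were settled 5 h at 37 C, 5% CO2, then exposed to compounds in DMSO for 17 h. Caspase-3/7 activity was read by luminescence 30 min after adding Caspase-Glo 3/7 reagent at room temperature.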

Test [10] in a line: Caspase-3/7 induction in CHO-K1 cells by small molecules, qHTS cell viability counter screen (AID 1346979). Note: nearly all actives have a fitted effect of over 35% in size. The essentials: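 CellTiter-Fluor viability check, qHTS format: wild-type CHO-K1, 16hr compound treatment, 1hr reagent incubation, fluorescence read.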
Test [11] can be described thus: Caspase-3/7 induction in CHO-K1 cells by small molecules, qHTS assay (AID 1346980). Note: nearly all actives have a fitted effect of over 15% in size. In a few lines: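 Wild-type cells were seeded at 1,500 per well and settled 5 hr at 37 C, 5% CO2, then exposed to DMSO-dissolved compounds for 17 hr. Caspase-Glo 3/7 reagent was added, and luminescence was read after 30min at room temperature.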
Test [12] in a line: Caspase-3/7 induction in HepG2 cells by small molecules, qHTS cell viability counter screen (AID 1346981). Note: series mostly up to about 92 µM; nearly all actives have a fitted effect of over 30% in size. In a few lines:
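Cell viability is measured as a cytotoxicity counter screen alongside the Caspase-Glo 3/7 readout in identical wells. Wild-type HepG2 cells are treated with test compounds for 16 hr at 37 C before CellTiter-Fluor addition and a 1-hr incubation.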

The target in test [13] is Nuclear receptor subfamily 1 group I member 2 (Homo sapiens) (UniProt O75469). Description: Human pregnane X receptor (PXR) small molecule agonists, qHTS assay (AID 1346982). Note: nearly all actives have a fitted effect of over 35% in size. Note: potency is the fitted concentration of half-maximal effect. In a few lines: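 Cells: HepG2 stably carrying PXR-Luc. Medium held 5% charcoal-stripped FBS. Compounds in DMSO added after 5 hr plating, incubated 24 hr, then luminescence quantified with ONE-Glo.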
Chain of Nuclear receptor subfamily 1 group I member 2 (Homo sapiens) (O75469 whole entry, looked up): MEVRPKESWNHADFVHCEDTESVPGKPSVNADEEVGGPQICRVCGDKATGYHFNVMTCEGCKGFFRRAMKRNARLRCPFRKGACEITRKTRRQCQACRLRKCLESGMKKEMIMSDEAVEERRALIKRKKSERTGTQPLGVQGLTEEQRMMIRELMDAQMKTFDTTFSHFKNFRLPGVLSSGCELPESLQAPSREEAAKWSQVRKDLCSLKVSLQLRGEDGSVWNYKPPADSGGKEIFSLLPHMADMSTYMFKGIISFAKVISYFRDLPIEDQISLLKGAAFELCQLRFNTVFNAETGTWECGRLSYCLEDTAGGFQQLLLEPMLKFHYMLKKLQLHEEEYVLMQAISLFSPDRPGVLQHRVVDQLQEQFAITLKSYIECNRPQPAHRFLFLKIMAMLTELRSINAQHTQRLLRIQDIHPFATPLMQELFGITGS

The target in test [14] is Cytochrome P450 2D6 (Homo sapiens) (UniProt P10635). Description: Cytochrome P450 Family 2 Subfamily D Member 6 (CYP2D6) small molecule antagonists: luciferase reporter qHTS assay (AID 1671196). Note: nearly all actives have a fitted effect of over 50% in size. Note: potency is the fitted concentration of half-maximal effect. The essentials:
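Enzyme and proluciferin substrate were first combined with test chemical for 10 min at room temperature. Adding NADPH regeneration solution started a 1 h reaction, stopped with luciferin detection reagent and read by luminescence 20 min later.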
Background: A reporter such as luciferase makes a cellular process visible.

A short description of test [15]: qHTS assay to identify small molecule antagonists of the progesterone receptor (PR) signaling pathway - cell viability counter screen (AID 1346798). Note: series mostly up to about 92 µM; nearly all actives have a fitted effect of over 50% in size. The essentials:
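Following a 4 hr attachment, PR-UAS-bla HEK293T cells in charcoal-stripped FBS medium were exposed to compounds with R5020 for 16 hr; CellTiter-Glo was added and luminescence read after 30 min at room temperature.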

In test [16] the target is Nuclear receptor subfamily 1 group I member 2 (Rattus norvegicus) (UniProt Q9R1A7). The experiment in a line: Rat pregnane X receptor (rPXR) activation by small molecules, qHTS assay (AID 1346983). Note: nearly all actives have a fitted effect of over 20% in size. The conditions noted are these: rPXR luciferase reporter cells, One-Glo luminescence, 24 h; active compounds read high. In a few lines:
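Cell-based rPXR luciferase reporter assay, 2,000 cells per well, rested 5hr at 37 C before compound addition in DMSO, then 24 hr at 37 C. One-Glo reagent was added and luminescence read after 30 min at room temperature.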

For test [17], the target named is Nuclear receptor subfamily 1 group I member 2 (Homo sapiens) (UniProt O75469). The experiment in a line: CYP3A4 induction through human pregnane X receptor (PXR) by small molecules, qHTS assay (AID 1346984). Note: nearly all actives have a fitted effect of over 40% in size. The essentials: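 Quantitative HTS in DPX-2 cells, i.e. HepG2 transfected with PXR response element and CYP3A4-promoter luciferase. Compounds in DMSO incubated 24hr at 37C; then P450-Glo CYP3A4 substrate, 3uM final, 3hr; One-Glo luminescence.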

Test [18] shares this target. The experiment in a line: Human pregnane X receptor (PXR) activation by small molecules, qHTS assay (AID 1346985). Note: nearly all actives have a fitted effect of over 40% in size. In a few lines:
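DPX-2 cells (HepG2 co-transfected with a PXR response element and a CYP3A4-promoter luciferase construct) were seeded at 2,000 per well, rested 5 hr at 37C, then exposed to DMSO-dissolved compounds for 24 hr. Activation was read as luciferase luminescence.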

The target of test [19] is Cytochrome P450 2C19 (Homo sapiens) (UniProt P33261). Description: Cytochrome P450 Family 2 Subfamily C Member 19 (CYP2C19) small molecule antagonists: luciferase reporter qHTS assay (AID 1671197). Note: nearly all actives have a fitted effect of over 65% in size. Note: potency is the fitted concentration of half-maximal effect. The essentials: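 Compounds were tested on CYP2C19 activity via proluciferin conversion to luciferin. The 37C, 1 h reaction followed NADPH addition; detection reagent stopped it.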
Chain of Cytochrome P450 2C19 (Homo sapiens) (P33261 whole entry, looked up): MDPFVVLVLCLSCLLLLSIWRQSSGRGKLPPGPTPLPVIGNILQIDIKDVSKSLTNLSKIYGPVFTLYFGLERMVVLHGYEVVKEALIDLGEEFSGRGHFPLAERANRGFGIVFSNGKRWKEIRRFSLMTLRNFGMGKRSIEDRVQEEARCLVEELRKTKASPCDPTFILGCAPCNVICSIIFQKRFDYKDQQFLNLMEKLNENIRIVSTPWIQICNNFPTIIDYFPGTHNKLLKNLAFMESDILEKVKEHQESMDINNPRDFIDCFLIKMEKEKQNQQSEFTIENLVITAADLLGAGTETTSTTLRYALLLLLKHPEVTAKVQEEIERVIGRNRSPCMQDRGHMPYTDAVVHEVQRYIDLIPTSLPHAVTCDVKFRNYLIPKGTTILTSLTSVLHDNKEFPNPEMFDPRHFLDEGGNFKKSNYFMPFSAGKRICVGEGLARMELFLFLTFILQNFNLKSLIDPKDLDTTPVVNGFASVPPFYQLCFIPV

Test [20] in a line: qHTS assay to identify small molecule agonists of the progesterone receptor (PR) signaling pathway - cell viability counter screen (AID 1346799; calls by dose curve; note: nearly all actives have a fitted effect of over 45% in size). In a few lines:
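Here, 3,000 PR-UAS-bla HEK293T cells per well were treated with compounds for 16 hr after a 6 hr preincubation at 37C and 5% CO2; cell viability is the CellTiter-Glo luminescence signal.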

Values without a mark were called inactive. Results filed as inconclusive are left out. Calls of active or inactive are those of the source. Unless noted, calls come from the whole dose curve; as a rule, active = well fitted curve in the direction sought with a large enough effect in the repeat runs; inconclusive = weak or mixed curves; inactive = no such curve, though single readings can be large; an effect the other way counts as inactive or inconclusive.
% is set by controls: 0 for no effect and ±100 for the full control effect.

Chain of Cytochrome P450 2D6 (Homo sapiens) (P10635 whole entry, looked up): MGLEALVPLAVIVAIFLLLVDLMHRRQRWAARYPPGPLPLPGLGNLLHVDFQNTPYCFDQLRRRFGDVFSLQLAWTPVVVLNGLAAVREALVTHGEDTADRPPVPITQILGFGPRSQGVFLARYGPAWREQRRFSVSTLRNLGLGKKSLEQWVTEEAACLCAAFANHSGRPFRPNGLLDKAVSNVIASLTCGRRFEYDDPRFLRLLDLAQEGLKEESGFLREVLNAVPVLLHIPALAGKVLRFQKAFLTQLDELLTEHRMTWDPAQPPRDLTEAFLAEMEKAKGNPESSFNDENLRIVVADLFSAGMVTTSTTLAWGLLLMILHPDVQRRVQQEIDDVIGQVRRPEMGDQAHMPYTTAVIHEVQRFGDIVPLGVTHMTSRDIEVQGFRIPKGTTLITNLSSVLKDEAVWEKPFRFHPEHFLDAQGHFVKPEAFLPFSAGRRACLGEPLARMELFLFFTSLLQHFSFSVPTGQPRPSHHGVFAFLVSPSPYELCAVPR
Chain of Thyrotropin-releasing hormone receptor (Homo sapiens) (P34981 whole entry, looked up): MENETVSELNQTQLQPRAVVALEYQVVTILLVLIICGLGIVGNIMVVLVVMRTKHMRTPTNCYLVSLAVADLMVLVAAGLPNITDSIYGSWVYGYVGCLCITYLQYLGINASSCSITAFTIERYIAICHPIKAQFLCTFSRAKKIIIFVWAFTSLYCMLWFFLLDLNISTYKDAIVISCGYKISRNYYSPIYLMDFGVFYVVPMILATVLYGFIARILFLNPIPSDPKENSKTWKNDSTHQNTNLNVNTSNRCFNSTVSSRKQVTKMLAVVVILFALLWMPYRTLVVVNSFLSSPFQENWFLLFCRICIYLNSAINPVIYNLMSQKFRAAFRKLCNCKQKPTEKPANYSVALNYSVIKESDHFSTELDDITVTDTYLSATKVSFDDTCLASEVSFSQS
Chain of Nuclear receptor subfamily 1 group I member 2 (Rattus norvegicus) (Q9R1A7 whole entry, looked up): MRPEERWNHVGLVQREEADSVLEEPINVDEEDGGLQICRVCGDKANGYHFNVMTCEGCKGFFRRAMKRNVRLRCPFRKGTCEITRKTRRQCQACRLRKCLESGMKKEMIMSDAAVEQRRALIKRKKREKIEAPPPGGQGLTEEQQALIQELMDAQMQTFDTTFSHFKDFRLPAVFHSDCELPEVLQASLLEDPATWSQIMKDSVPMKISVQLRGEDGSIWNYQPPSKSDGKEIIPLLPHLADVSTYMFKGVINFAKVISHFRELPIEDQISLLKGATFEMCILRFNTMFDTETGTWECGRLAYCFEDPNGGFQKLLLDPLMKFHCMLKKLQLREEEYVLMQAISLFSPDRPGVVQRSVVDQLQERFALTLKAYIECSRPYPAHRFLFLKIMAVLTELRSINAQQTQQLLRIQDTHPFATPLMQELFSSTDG
Chain of Progesterone receptor (Homo sapiens) (P06401 whole entry, looked up): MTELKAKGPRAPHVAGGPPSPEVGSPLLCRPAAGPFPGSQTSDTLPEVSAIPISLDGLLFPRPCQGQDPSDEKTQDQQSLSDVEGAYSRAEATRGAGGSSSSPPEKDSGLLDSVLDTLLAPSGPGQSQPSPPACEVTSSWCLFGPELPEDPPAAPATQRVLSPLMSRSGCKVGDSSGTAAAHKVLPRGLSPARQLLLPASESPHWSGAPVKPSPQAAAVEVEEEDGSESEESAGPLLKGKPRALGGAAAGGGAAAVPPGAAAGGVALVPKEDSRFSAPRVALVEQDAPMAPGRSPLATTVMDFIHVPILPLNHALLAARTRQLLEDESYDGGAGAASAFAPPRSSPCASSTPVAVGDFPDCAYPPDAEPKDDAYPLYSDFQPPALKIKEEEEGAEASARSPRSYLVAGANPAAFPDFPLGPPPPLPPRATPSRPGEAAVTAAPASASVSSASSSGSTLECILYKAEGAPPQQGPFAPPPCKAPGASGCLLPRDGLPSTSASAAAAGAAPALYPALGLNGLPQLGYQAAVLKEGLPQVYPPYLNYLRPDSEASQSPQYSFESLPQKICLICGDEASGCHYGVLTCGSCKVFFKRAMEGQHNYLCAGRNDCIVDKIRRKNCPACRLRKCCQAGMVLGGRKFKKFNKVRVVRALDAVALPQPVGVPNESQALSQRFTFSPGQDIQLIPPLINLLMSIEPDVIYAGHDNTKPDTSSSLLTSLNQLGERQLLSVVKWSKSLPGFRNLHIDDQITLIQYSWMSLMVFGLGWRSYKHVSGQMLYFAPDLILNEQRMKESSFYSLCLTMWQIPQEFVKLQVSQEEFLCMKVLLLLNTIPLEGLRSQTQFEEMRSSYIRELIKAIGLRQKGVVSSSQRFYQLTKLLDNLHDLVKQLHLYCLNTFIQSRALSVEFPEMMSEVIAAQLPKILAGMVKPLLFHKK

As for `N#Cc1ccc(C(=O)O)cc1`, the Potency result in test [1], in test [2], in [8], in test [9], in [10] and in test [12] was “inactive” each time. Moreover, the Potency result in [13] was “inactive”. The outcome in test [3], in test [4], in test [5], in [6], in test [7] and in test [11] was inactive. The Potency in [14] is 28.3 µM (active).
With `COC(=O)[C@@H]1[C@H]2C[C@H]3c4[nH]c5ccccc5c4CCN3C[C@@H]2CC[C@@H]1O`, the Potency result in [1], in test [2], in test [15], in [8], in [9] and in test [12] was “inactive” in each case. Besides, the outcome in test [3], in test [4], in [5], in test [6], in test [7] and in [11] was inactive.
As for `CO[C@@H]1[C@@H](OC(N)=O)[C@@H](O)[C@H](Oc2ccc3c(O)c(NC(=O)c4ccc(O)c(CC=C(C)C)c4)c(=O)oc3c2C)OC1(C)C`, the Potency result in [1], in test [2], in [15], in [8], in test [9] and in test [12] was “inactive” throughout. In addition, the Potency entry in test [13], in test [17], in test [18] and in [14] was “inactive” each time. In addition, the result in [3], in test [4], in test [5], in test [6], in test [7] and in test [11] was inactive. In addition, the max activation in test [16] was -3.79%.
Consider `Cc1ccc(S(=O)(=O)O)c(C)c1`, for which the Potency entry in test [1], in test [2], in test [15], in test [8], in test [9] and in test [12] was “inactive” throughout. For the same compound, the Potency result in [13], in test [14] and in test [19] was “inactive” throughout. Besides, the result in test [3], in test [4], in test [5], in test [7] and in test [11] was inactive.
As for `Cc1cc2cc3c(C)cc(=O)oc3c(C)c2o1`, the Potency entry in [1], in test [15], in test [20], in [8], in test [9] and in test [10] was “inactive” in each case. The Potency entry in test [12], in test [17], in test [18], in test [14] and in [19] was “inactive” throughout. Besides, the result in test [3], in test [4], in test [5], in test [6], in [7] and in test [11] was inactive. Also, in [13], the Potency is 5.96 µM (active). Moreover, in test [16], the max activation is 1.62%.
Take `CC(CN)CC(C)(C)CCN` (stereo unspecified): the Potency entry in test [1], in test [2], in test [15], in [8], in [9] and in [12] was “inactive” in each case. In test [13], the Potency entry was “inactive”. The call in test [4], in test [5], in [7] and in test [11] was inactive. Moreover, the values for the Potency in test [14] and in test [19] were 11.5 µM (active) and 36.5 µM (active), respectively.
In the case of `COc1ccc2c(c1)C(=O)N(CCc1ccc(S(=O)(=O)NC(=O)NC3CCCCC3)cc1)C(=O)C2(C)C`, the Potency in test [1] is 5.96 µM (active). Also, the Potency entry in [15], in [8], in test [9], in test [10], in test [12] and in [19] was “inactive” throughout. The result in test [3], in [4], in [6] and in [11] was inactive. For the same compound, the max activation in test [16] is -1.03%.
With `NNc1nnc(NN)c2ccccc12`, the Potency result in [15], in test [20], in test [8], in test [9], in test [10] and in test [12] was “inactive” in each case. The Potency result in test [17], in test [18] and in [19] was “inactive” in each case. Besides, the compound was called inactive in test [3], in test [4], in [5], in [6], in [7] and in test [11].

The record behind these values is PubChem BioAssay (Tox21).
